According to the supplement of paper PMC11732987, “Enantioselective OTUD7B fragment discovery through chemoproteomics screening and high-throughput optimisation” (Communications Chemistry, 2025):

How the values were obtained:
Test in all cases: log2 ratio of Biotin-Ahx-Ub-VS probe labelling (fragment/DMSO); higher = less target engagement (more negative = stronger competition), active = hit call of the paper (q ≤ 0.05, log2 ratio ≤ -1)
Conditions in all cases: compound concentration: 200 uM; treatment time: 3 h
USP34 = USP34 (UniProt Q70CQ2)
Summary of the method: (§1)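 Global-median-normalised Spectronaut label-free quantities were compared by unpaired t-test, and values are average log2 ratios of fragment over vehicle. Only proteins with ≥2 unique peptides were used. HEK293T lysate (495 µg per sample) was treated in triplicate with fragment at 200 µM or vehicle for 3 h and then with Biotin-Ahx-Ub-VS at 0.5 µM final for 1 h. Labelled DUBs were then NeutrAvidin-enriched, digested with LysC and trypsin, and run by diaPASEF LC-MS/MS.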

USP36 = target: T1, USP36 (UniProt Q9P275)
T1 sequence (whole entry): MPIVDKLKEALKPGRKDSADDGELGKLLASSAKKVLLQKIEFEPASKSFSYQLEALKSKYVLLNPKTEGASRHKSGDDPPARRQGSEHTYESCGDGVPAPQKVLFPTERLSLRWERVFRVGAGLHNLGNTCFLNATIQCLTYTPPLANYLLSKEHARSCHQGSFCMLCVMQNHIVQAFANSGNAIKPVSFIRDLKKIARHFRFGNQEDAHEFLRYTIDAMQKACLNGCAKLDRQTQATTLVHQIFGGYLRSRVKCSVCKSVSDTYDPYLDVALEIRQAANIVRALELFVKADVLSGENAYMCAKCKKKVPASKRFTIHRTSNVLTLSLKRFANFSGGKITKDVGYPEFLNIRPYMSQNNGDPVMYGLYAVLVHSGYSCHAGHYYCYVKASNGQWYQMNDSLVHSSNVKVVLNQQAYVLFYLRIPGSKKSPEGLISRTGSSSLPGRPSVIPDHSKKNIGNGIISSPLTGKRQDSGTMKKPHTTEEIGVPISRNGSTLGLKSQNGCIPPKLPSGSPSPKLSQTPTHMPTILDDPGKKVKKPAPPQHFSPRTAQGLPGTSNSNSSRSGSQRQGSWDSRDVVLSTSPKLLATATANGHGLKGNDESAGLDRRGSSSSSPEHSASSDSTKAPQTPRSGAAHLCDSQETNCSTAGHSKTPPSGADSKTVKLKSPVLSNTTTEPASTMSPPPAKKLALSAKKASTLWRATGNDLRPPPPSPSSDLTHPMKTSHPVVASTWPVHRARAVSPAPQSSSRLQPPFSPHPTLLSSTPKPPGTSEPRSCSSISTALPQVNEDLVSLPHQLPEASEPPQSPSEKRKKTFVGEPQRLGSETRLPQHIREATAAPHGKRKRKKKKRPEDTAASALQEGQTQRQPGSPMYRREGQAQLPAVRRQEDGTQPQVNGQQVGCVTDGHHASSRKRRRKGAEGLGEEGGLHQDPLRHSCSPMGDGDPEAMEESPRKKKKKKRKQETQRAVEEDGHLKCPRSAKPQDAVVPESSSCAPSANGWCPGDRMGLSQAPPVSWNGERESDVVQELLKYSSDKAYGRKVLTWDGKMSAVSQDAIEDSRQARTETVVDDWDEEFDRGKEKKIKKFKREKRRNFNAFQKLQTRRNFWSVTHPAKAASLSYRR
Summary of the method: as §1

USP38 = target: T2, USP38 (UniProt Q8NB14)
T2 sequence (whole entry): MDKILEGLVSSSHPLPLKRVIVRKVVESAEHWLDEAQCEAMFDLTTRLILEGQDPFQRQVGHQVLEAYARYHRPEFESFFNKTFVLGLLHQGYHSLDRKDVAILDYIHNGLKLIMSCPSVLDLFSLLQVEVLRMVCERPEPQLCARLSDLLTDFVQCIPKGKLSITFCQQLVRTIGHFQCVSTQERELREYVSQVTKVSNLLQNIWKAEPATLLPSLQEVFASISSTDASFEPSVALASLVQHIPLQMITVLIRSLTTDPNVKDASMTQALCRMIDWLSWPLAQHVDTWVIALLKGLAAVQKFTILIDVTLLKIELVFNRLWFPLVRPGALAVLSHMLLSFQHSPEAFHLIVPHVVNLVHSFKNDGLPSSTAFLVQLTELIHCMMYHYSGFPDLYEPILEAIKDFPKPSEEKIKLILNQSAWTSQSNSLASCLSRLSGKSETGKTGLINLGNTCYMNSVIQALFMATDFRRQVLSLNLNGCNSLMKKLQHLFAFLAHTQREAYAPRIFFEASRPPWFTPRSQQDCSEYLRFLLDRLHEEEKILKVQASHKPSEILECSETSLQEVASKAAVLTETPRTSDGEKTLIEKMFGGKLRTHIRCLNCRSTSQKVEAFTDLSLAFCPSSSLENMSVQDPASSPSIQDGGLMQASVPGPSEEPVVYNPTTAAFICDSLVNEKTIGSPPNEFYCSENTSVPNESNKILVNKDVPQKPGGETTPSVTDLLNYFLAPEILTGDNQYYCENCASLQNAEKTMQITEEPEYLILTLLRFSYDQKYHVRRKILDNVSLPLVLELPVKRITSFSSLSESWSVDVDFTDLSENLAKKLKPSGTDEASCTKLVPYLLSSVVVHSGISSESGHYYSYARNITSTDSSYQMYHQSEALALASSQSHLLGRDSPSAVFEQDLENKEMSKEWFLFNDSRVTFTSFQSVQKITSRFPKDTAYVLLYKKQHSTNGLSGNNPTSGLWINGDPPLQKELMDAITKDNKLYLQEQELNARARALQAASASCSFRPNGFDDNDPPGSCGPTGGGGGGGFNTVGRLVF
Summary of the method: as §1

USP39 = target: T3, USP39 (UniProt Q53GS9)
T3 sequence (whole entry): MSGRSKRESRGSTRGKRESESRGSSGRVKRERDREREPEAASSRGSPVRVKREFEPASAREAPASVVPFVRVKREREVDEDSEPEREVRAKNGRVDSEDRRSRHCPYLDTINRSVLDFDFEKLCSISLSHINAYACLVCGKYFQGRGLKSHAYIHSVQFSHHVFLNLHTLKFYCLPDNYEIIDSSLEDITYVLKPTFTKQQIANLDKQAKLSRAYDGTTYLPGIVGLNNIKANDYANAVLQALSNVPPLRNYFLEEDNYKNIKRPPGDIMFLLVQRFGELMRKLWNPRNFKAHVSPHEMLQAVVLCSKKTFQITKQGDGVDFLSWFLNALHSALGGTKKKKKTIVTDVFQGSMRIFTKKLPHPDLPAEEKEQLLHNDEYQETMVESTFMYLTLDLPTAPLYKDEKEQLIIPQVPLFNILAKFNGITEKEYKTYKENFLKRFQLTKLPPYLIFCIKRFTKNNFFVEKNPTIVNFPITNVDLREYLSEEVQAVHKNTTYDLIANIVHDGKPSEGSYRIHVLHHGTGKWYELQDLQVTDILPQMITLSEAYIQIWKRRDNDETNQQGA
Summary of the method: as §1

USP4 = target: T4, USP4 (UniProt Q13107)
T4 sequence (whole entry): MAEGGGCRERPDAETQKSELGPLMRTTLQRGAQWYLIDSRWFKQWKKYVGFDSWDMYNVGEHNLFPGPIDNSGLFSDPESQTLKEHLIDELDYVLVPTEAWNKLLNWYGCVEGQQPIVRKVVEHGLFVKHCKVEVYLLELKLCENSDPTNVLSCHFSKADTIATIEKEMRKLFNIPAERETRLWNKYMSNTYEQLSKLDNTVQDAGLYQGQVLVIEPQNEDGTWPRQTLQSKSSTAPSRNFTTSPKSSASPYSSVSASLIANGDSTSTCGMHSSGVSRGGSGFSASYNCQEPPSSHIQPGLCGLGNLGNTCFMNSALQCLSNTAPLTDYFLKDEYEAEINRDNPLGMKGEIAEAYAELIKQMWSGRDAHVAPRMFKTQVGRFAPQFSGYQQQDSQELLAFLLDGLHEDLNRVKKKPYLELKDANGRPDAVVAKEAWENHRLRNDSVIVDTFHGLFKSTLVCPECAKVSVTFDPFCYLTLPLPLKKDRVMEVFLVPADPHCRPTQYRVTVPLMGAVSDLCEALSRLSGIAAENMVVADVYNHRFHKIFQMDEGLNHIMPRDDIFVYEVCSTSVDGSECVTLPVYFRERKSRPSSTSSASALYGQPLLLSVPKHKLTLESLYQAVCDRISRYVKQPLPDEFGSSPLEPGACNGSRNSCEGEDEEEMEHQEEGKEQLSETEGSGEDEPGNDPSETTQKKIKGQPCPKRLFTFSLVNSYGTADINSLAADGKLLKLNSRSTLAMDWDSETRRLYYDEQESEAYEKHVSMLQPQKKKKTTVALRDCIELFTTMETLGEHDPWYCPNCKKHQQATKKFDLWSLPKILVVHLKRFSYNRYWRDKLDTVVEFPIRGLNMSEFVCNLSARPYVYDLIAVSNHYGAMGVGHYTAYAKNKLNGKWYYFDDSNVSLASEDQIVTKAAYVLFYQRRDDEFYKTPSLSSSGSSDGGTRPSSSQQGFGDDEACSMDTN
Summary of the method: as §1

Measured: log2 ratio of Biotin-Ahx-Ub-VS probe labelling

Chain of USP34 (Q70CQ2 whole entry, the tested form may be a part): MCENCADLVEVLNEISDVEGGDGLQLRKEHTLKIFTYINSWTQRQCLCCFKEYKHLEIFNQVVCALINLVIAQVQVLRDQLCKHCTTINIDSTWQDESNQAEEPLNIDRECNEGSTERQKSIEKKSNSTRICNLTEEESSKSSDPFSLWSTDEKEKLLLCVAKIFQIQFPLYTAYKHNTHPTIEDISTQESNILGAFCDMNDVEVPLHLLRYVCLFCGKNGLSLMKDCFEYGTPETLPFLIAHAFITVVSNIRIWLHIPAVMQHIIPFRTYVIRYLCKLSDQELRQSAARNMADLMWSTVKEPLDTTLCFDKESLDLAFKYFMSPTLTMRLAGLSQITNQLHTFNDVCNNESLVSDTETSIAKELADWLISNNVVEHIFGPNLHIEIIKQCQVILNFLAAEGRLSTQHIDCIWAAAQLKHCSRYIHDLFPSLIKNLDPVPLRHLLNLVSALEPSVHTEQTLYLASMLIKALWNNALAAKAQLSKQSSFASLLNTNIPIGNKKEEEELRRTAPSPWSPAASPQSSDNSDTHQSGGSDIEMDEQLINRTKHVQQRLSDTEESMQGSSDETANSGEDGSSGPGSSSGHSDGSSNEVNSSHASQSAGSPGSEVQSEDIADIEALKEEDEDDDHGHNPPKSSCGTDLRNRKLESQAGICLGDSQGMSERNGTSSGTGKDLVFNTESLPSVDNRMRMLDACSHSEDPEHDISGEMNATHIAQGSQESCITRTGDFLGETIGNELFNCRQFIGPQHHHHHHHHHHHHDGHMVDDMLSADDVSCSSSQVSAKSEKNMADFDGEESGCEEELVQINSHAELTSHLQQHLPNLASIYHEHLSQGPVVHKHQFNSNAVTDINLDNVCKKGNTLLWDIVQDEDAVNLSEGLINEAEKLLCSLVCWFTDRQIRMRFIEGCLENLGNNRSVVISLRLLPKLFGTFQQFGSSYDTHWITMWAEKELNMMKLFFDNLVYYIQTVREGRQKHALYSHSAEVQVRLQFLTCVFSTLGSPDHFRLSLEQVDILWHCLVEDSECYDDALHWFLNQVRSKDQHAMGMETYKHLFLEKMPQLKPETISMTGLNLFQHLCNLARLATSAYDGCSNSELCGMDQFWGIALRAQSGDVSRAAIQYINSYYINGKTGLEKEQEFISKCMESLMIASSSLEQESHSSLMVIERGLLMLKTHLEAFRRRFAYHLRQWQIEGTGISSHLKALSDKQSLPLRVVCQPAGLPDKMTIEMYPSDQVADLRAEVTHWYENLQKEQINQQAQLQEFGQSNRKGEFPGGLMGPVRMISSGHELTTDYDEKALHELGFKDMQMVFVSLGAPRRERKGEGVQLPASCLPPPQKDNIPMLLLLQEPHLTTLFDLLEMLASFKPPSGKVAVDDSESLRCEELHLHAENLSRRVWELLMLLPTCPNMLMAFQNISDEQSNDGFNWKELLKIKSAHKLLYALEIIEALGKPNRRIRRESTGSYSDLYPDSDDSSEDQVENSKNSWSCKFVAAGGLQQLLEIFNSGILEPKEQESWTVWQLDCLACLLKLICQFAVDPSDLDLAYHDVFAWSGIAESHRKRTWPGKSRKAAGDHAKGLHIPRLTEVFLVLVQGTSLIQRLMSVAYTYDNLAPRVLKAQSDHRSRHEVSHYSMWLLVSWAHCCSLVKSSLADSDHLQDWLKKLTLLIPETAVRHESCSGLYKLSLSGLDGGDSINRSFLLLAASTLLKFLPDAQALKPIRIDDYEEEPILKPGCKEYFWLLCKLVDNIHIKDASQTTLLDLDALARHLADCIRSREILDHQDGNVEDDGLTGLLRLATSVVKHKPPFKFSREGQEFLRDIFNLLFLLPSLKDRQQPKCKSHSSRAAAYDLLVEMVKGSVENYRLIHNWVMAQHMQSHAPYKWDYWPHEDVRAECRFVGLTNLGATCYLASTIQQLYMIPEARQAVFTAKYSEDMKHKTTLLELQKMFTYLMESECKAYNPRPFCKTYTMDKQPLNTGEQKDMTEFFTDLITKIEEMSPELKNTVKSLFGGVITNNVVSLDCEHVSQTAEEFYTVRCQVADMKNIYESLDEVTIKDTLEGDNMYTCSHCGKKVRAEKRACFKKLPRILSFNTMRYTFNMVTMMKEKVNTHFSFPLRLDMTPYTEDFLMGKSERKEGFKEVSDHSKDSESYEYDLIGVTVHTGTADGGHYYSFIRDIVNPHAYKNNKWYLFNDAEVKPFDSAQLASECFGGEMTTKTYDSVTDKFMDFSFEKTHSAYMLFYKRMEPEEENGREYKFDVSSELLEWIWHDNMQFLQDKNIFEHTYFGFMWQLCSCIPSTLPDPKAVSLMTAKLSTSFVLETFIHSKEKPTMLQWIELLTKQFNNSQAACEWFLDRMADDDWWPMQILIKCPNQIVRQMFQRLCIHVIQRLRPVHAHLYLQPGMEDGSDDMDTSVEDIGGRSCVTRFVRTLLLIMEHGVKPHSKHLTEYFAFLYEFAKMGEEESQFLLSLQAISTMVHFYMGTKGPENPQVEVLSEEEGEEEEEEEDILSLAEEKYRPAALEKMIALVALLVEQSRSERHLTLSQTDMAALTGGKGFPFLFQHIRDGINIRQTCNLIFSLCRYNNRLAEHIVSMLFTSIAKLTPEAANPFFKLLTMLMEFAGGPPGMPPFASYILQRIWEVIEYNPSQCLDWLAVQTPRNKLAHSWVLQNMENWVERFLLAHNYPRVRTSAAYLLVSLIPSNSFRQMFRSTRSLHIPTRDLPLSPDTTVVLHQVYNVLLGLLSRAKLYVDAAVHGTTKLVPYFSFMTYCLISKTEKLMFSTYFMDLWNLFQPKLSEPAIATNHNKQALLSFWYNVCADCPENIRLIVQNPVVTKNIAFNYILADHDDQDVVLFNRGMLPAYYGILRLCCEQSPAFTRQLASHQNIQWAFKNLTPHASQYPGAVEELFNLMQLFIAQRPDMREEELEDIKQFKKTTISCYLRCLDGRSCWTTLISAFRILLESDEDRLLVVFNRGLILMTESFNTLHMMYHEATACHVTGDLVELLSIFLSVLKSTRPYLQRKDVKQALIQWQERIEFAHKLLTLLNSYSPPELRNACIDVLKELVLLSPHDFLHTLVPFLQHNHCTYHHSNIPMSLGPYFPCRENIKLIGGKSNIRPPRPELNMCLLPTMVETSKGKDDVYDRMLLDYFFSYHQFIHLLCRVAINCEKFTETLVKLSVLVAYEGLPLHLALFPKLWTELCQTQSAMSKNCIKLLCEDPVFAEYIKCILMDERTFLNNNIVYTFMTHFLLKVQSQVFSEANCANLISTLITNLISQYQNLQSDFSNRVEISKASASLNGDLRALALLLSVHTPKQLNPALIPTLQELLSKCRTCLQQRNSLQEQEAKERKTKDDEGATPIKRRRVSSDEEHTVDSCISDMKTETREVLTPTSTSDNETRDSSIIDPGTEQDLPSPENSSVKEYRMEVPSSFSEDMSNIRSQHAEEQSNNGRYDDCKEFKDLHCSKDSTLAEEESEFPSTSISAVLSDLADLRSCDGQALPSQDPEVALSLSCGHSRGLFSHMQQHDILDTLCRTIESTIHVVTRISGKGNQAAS

CN(CCc1ncc(Br)cn1)C(=O)CCl.Cl
inactive: USP34 -0.228 | USP36 -0.122 | USP38 -0.00939 | USP39 0.3 | USP4 -0.0898
